# The whole screen tested about 190,000 compounds, of which about 810 (0.43%) were called active. Only a selection was taken, and actives are over-represented in it overall. Unmarked numbers belong to inactive results. Cut-off read from the data, not from the text of the source: active = inhibition above about 50%; inactive = the rest.
# Molecular target: Mannose-6-phosphate isomerase (Homo sapiens) (UniProt P34949)
# Assay: inhibitors of human PMI, primary screen, biochemical, fluorescence intensity, coupled assay (AID 1209);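 note: plate controls were DMSO vehicle for no effect and wells lacking substrate for full effect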
# Settings: purified PMI enzyme, at 20 µM, stronger effect = higher value
# Mannose-6-phosphate isomerase (Homo sapiens), sequence (P34949 whole entry, looked up): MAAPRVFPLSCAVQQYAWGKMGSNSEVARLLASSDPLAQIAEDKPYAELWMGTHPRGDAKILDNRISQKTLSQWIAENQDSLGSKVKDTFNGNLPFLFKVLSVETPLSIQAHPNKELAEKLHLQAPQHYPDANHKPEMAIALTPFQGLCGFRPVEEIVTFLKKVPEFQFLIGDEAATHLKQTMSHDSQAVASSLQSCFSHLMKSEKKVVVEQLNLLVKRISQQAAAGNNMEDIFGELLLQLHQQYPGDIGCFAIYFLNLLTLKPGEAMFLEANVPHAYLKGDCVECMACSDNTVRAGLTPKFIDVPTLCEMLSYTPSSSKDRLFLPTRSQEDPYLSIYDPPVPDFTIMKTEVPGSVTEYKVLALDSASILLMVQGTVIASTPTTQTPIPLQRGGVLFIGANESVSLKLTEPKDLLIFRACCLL
row,Structure (SMILES),inhibition
1,CC(=O)Nc1ccc(S(=O)(=O)N2CC3(C)CC2CC(C)(C)C3)cc1 (stereo not drawn),12.4%
2,Cc1cccc(N2CCc3c2nc2ccc(Br)cc2c3N)c1,69.9% (active)
3,Cc1ccc(-c2nnc(-c3ccccc3)c(-c3ccccc3)n2)cc1,8.3%
4,Cc1ccc(-n2c(=S)[nH]c3sc4c(c3c2=O)CCC4)cc1,2.3%
5,COC(=O)C1=C(NC(=O)c2ccccc2C)CCS1,-17.4%
6,CCn1c(SCc2nc3ccccc3[nH]2)nnc1-c1ccc(OC)cc1,6.6%
7,O=C1NC(=Nc2ccc(Cl)cc2)/C(=C/c2ccco2)S1,1.4%
8,COc1ccc([C@H](C)NC[C@H](O)c2ccc(O)c(NC=O)c2)cc1,0.1%
9,COc1ccc(/C=C2\CC/C(=C\c3ccc(OC)c(OC)c3)C2=O)cc1OC,25.9%
10,O=C1c2ccccc2C(=O)N1CCc1c[nH]c2ccc(O)cc12,22.1%
11,Cn1c(=O)cc(-c2ccccc2)c2ccccc21,1.5%
12,CCOC(=O)c1c(Cc2ccccc2)c[nH]c1C,-17.6%
13,CCOC(=O)c1c(-c2ccccc2)cn2ccccc12,53.7% (active)
14,COc1ccc(C[C@H]2CN3C(=NC[C@@H]3C(C)C)N2CCNC(=O)CCC2CCCCC2)cc1,7.4%
15,CCOC(=O)c1c(NC(=O)CSc2nnnn2-c2ccc(OC)cc2)sc(C)c1C,60% (active)
16,CCN(CC#CCC(O)(c1ccccc1)C1CCCC1)C(C)C (stereo not drawn),7.4%
17,CCC1N=C(SC)NC(C)=C1C(=O)c1ccccc1 (stereo not drawn),-36.6%
18,CCc1ccc(C(=O)CSc2ncn[nH]2)cc1,42.1%
19,Cc1cc(C)nc(N2CCCC(C(=O)Nc3nnc(C)s3)C2)n1 (stereo not drawn),-13.6%
20,CCN(CC)c1ccc(NC(=O)c2ccccc2)cc1S(=O)(=O)Nc1ccccc1OC,30.8%
21,COc1ccc(N2C(=O)/C(=C/c3cccs3)NC2=S)cc1,65.2% (active)
22,COc1ccc(C)cc1NC(=O)C(Sc1nnc2ccccn12)c1ccccc1 (stereo not drawn),-1%
23,CCOC(=O)C1=C(Cc2ccc(OC)cc2)C(=O)c2ccccc2C1=O,22.9%
24,CC1(C)C(=O)C2(CCCCC2)C(=O)OC1c1cccn1-c1ccc([N+](=O)[O-])cc1 (stereo not drawn),2.5%
25,Cc1c(N=C2C=CC(=O)c3ccccc32)c(=O)n(-c2ccccc2)n1C,55.2% (active)
26,Cc1cc(C)n2nc(SCC(=O)c3cc(C)n(CC4CCCO4)c3C)nc2n1 (stereo not drawn),-13.5%
27,Cc1ccc(-n2nc3c4c(cccc4c2=O)-c2ccccc2-3)cc1,14.2%

row,Structure (SMILES),inhibition
1,COc1ccc(N2CCC(CNC(=S)Nc3cccc(OC)c3)C2)cc1 (stereo not drawn),29.7%
2,COc1ccc(OC)c(N=C(N)N=C(N)N)c1,2.9%
3,S=c1sc2c(Cl)ncnc2n1-c1ccccc1,-30.4%
4,O=C(NNc1ccccn1)C(c1ccccc1)c1ccccc1,50.2% (active)
5,Cc1ccc(S(=O)(=O)N2CCCCC2)cc1NC(=O)Nc1ccc(Cl)cc1Cl,13.8%
6,COC(=O)c1nn(-c2ccccc2)c(=O)cc1Oc1ccc(Cl)cc1,-15.5%
7,COCCN=C1Sc2nc3c(C)cccc3cc2CN1Cc1ccco1,51% (active)
8,Cc1cc(N2CCOCC2)ccc1/C=C1/SC(=O)NC1=O,-13.8%
9,Cc1ccc(C(=O)c2coc3c2C(=O)C(=O)c2ccccc2-3)cc1,72.9% (active)
10,O=C1c2ccccc2C(=O)N1Cc1nc2ccccc2o1,-0.5%
11,Clc1nssc1=Nc1ccccc1,57% (active)
12,CCc1ccc(OCC(=O)NC(C)(C)C)cc1,2.4%
13,CCn1c(CCc2ccccc2)n[nH]c1=S,-3%
14,O=C(c1cnn(-c2ccccc2)c1)c1ccccc1O,19.7%
15,O=C(N/C(=C\c1cccnc1)C(=O)N1CCOCC1)c1ccco1,-15.9%
16,CNCc1ccccc1Sc1cccc(O)c1,-7%
17,Cc1nnc(NC(=O)c2ccc3ccccc3n2)s1,-23.8%
18,CCOc1ccc(-c2nn[nH]n2)cc1OCC,-5.5%
19,CCOc1cc(NC(=O)CCl)c(OCC)cc1NC(C)=O,-3.2%
20,Cc1nc2c(C(=O)NCc3ccccc3)c[nH]n2c(=O)c1Cl,12.3%
21,Cc1nn(CC(=O)Nc2nccs2)c(C)c1[N+](=O)[O-],-3.9%
22,COc1ccc(NC(=S)Nc2cccc(S(=O)(=O)N3CCCCC3)c2)cc1,1.3%
23,c1ccc(-c2ccccc2-n2cnnn2)cc1,-7.6%
24,CCOC(=O)c1sc(NS(=O)(=O)c2ccc(C)cc2)nc1C,5.9%
25,O=C(O)CC(=O)Nc1ccccc1C(=O)O,0.5%
26,O=C(CSc1nnc(-c2ccccc2)c(-c2ccccc2)n1)NC1CCS(=O)(=O)C1 (stereo not drawn),-3.8%
